About 83,000 compounds went through this panel and 20% of them were active in at least one assay; those are over-represented in the sample as a whole.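 Single-dose data. Exposure time 48 hours. Values below 10 considered active.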 Unmarked numbers belong to inactive results. Active and inactive are the calls of the source.

Test systems include NCI-H23 lung; NCI-H226 lung; NCI-H322M lung; HOP-62 NSCLC; NCI-H460 lung; NCI-H522 lung; A549/ATCC NSCLC; 786-0 renal; COLO 205 colon; DU-145 prostate; K-562 leukemia; MALME-3M melanoma; MDA-MB-231 breast; RXF 393 renal; SF-268 CNS; SF-295 CNS; SF-539 CNS; UACC-257 melanoma; M14 melanoma; HOP-92 NSCLC.
What all share (assay): NCI-60 one-dose screen, 48 h (100 = growth as untreated, 0 = no growth, -100 = all killed)
Conditions in all cases: 10 µM unless noted

Regarding `O=C1/C(=C/c2ccccc2Br)COc2ccc(O)cc21`, the growth in the assay on NCI-H23 lung was 92.5%; in the assay with NCI-H226 lung, 100%; in the assay with NCI-H322M lung, 93.8%; in the assay on HOP-62 NSCLC, 88.9%; in the assay with NCI-H460 lung, 95.3%; with NCI-H522 lung, 31.3%. The growth with A549/ATCC NSCLC was 86.4%; in the assay on 786-0 renal, 73%; with COLO 205 colon, 100%; in the assay on DU-145 prostate it was 69%; in the assay with K-562 leukemia it was 11.9%; in the assay on MALME-3M melanoma it was 84%. The growth in the assay with MDA-MB-231 breast is 73.9%; in the assay on RXF 393 renal, 101%; with SF-268 CNS, 86.1%; in the assay with SF-295 CNS, 99.1%; with SF-539 CNS, 80%; in the assay with UACC-257 melanoma it was 99.2%. Further, in the assay on M14 melanoma, the growth was 73.3%.
Consider `COc1cc(OC)c(NC(=O)c2cc3ccccc3cc2O)cc1Cl`, for which the growth with NCI-H23 lung was 10.7%; in the assay on NCI-H226 lung, 77%; in the assay on NCI-H322M lung it was 40.2%; in the assay with HOP-62 NSCLC, 68.2%; in the assay with NCI-H460 lung, 11.2%; in the assay with NCI-H522 lung it was -19.9% (active). The growth in the assay with A549/ATCC NSCLC is 32.1%; in the assay on 786-0 renal, 27.4%; with COLO 205 colon, 66.6%; in the assay on DU-145 prostate, 46.4%; in the assay with K-562 leukemia it was 23.4%; with MALME-3M melanoma, 19.5%. In addition, the growth was 70.4% in the assay with MDA-MB-231 breast; 120% in the assay on RXF 393 renal; 51.2% in the assay on SF-268 CNS; 53.3% in the assay with SF-295 CNS; 52.9% with SF-539 CNS; 59.8% in the assay with UACC-257 melanoma.
On to `CCCC/C=C/[C@@H]1C[C@H]1CCO`, for which the growth in the assay with NCI-H23 lung is 102%; in the assay on NCI-H226 lung it was 91.5%; in the assay with NCI-H322M lung, 92.1%; in the assay with HOP-62 NSCLC it was 90.5%; in the assay with NCI-H460 lung, 105%; in the assay with HOP-92 NSCLC, 96.5%. Besides, the growth is 78.3% in the assay with NCI-H522 lung; 99.5% in the assay on 786-0 renal; 116% in the assay on DU-145 prostate; 103% in the assay on K-562 leukemia; 93.6% with MALME-3M melanoma; 99.2% in the assay on MDA-MB-231 breast. Moreover, the growth was 108% in the assay with RXF 393 renal; 104% with SF-268 CNS; 98.2% with SF-295 CNS; 103% with SF-539 CNS; 91.5% with UACC-257 melanoma; 98.9% with M14 melanoma.
Consider `Cn1cc(-c2csc(-c3c[nH]c4ccc(Br)cc34)n2)c2ccnc(Cl)c21`, for which the growth was 62.1% in the assay on NCI-H23 lung; 59.4% in the assay on NCI-H226 lung; 67.1% with NCI-H322M lung; 101% in the assay with HOP-62 NSCLC; 9.96% (active) with NCI-H460 lung; 56.3% in the assay with NCI-H522 lung. Also, the growth is 42.4% in the assay with A549/ATCC NSCLC; 47% in the assay with 786-0 renal; 42.5% in the assay on COLO 205 colon; 42.9% in the assay on DU-145 prostate; 17.6% in the assay on K-562 leukemia; 112% in the assay on MALME-3M melanoma. Moreover, the growth is 54.8% in the assay with MDA-MB-231 breast; 51% with RXF 393 renal; 86.7% in the assay with SF-268 CNS; 62.1% in the assay on SF-295 CNS; 67.6% in the assay on SF-539 CNS; 17.4% in the assay with UACC-257 melanoma. Besides, the growth in the assay on M14 melanoma is 43.2%.
`Cc1cccc(/C=C2\CN(C(=O)OC(C)(C)C)C/C(=C\c3cccc(C)c3)C2=O)c1`: the growth with NCI-H23 lung was 92.7%; in the assay with NCI-H226 lung, 99.6%; with NCI-H322M lung, 95.8%; in the assay on HOP-62 NSCLC, 96.9%; in the assay on NCI-H460 lung, 110%; in the assay on NCI-H522 lung, 63.8%. Further, the growth in the assay on A549/ATCC NSCLC was 97.4%; in the assay on 786-0 renal it was 94.6%; in the assay with COLO 205 colon, 115%; with DU-145 prostate, 106%; in the assay on K-562 leukemia, 5.44% (active); with MALME-3M melanoma, 90.6%. Further, the growth with MDA-MB-231 breast is 98.8%; in the assay on RXF 393 renal, 128%; in the assay on SF-268 CNS, 94.1%; with SF-295 CNS, 101%; with SF-539 CNS, 104%; with UACC-257 melanoma, 94.7%. In addition, the growth in the assay on M14 melanoma is 90.5%.
For the compound `CCOCCNC1=C(Cl)C(=O)c2ccccc2C1=O`, the growth is 80.7% in the assay on NCI-H23 lung; 121% in the assay with NCI-H226 lung; 108% in the assay with NCI-H322M lung; 110% in the assay on HOP-62 NSCLC; 94.9% with NCI-H460 lung; 82.9% in the assay on NCI-H522 lung. Also, the growth in the assay with A549/ATCC NSCLC is 101%; in the assay on 786-0 renal, 105%; in the assay with COLO 205 colon it was 130%; in the assay on DU-145 prostate, 76.3%; with K-562 leukemia it was 91.8%; in the assay on MALME-3M melanoma, 106%. In addition, the growth with MDA-MB-231 breast was 116%; with RXF 393 renal, 123%; with SF-268 CNS it was 101%; in the assay with SF-295 CNS, 95.1%; in the assay with SF-539 CNS, 121%; with UACC-257 melanoma, 98.2%.
Regarding `NC(=O)c1cccc(-n2ccc3cc(NC(=O)c4ccc(N5CCOCC5)c(C(F)(F)F)c4)ccc32)n1`, the growth in the assay on NCI-H23 lung is 77.5%; with NCI-H226 lung, 66.3%; in the assay with NCI-H322M lung, 57.1%; with HOP-62 NSCLC it was 44.5%; in the assay with NCI-H460 lung, 43.8%; with NCI-H522 lung, 58.9%. Besides, the growth in the assay on A549/ATCC NSCLC was 42.7%; with 786-0 renal, 19.1%; in the assay with COLO 205 colon it was 34.4%; in the assay on DU-145 prostate it was 60.8%; in the assay on K-562 leukemia, 36.6%; in the assay with MALME-3M melanoma it was 65.4%. The growth in the assay with MDA-MB-231 breast is 49.6%; in the assay with RXF 393 renal it was -21.1% (active); in the assay with SF-268 CNS, 66.8%; with SF-295 CNS it was -52.1% (active); in the assay with SF-539 CNS it was -15.4% (active); with UACC-257 melanoma, 74.6%. Further, in the assay with M14 melanoma, the growth was 66.5%.
As to `c1csc(-c2ccc(CNc3c4ccccc4nc4ccccc34)cc2)c1`, the growth in the assay on NCI-H23 lung is 38.2%; in the assay on NCI-H226 lung, 69%; with NCI-H322M lung, 50.6%; in the assay with HOP-62 NSCLC, 54.6%; in the assay on NCI-H460 lung, 12.9%; with NCI-H522 lung it was 28.9%. For the same compound, the growth in the assay with A549/ATCC NSCLC was 26.7%; in the assay on 786-0 renal, 30.1%; in the assay with COLO 205 colon it was 5.13% (active); with DU-145 prostate, 61.7%; in the assay with K-562 leukemia, -39.9% (active); in the assay on MALME-3M melanoma, -82% (active). Moreover, the growth in the assay with MDA-MB-231 breast was 38.3%; in the assay with RXF 393 renal, -14.3% (active); with SF-268 CNS, 62.9%; in the assay on SF-295 CNS it was 15.8%; with SF-539 CNS it was 12.5%; with UACC-257 melanoma, -37.4% (active). Besides, the growth in the assay with M14 melanoma is -74.4% (active).
Turning to `CN(C)c1ccc(C(=O)OCCCCCCl)cc1`, the growth in the assay on NCI-H23 lung is 90.7%; in the assay on NCI-H226 lung it was 99%; in the assay on NCI-H322M lung, 85.4%; in the assay with HOP-62 NSCLC, 91.8%; with NCI-H460 lung it was 104%; with NCI-H522 lung it was 89.2%. Besides, the growth with A549/ATCC NSCLC is 100%; in the assay on 786-0 renal it was 95.3%; in the assay with COLO 205 colon, 110%; in the assay with DU-145 prostate, 96.4%; with K-562 leukemia, 106%; in the assay with MALME-3M melanoma, 89%. Moreover, the growth is 87.4% in the assay with MDA-MB-231 breast; 102% in the assay on RXF 393 renal; 94% with SF-268 CNS; 98.9% with SF-295 CNS; 96.1% in the assay with SF-539 CNS; 109% in the assay with UACC-257 melanoma. Moreover, the growth with M14 melanoma is 95.3%.

These data come from PubChem BioAssay (NCI).
